High-throughput results as filed in PubChem BioAssay.
In the library only some 9% were active in any assay of this set; here they are far more common.
BAZ2B inh – qHTS Assay for Inhibitors of BAZ2B | Bromodomain adjacent to zinc finger domain protein 2B (Homo sapiens), Q9UIF8 | AlphaScreen BAZ2B-H3K14Ac peptide displacement | Potency, µM (doses to about 114 µM), without a hit: at the top dose activity change, negative = inhibition, most hits filed as inhibitors | actives 4.4% (n = 360,000) | AID 504333, 2011; also: % is scaled to controls: 0 for no effect and ±100 for the full control effect; nearly all actives have a fitted effect of over 60% in size
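BAZ2B 50 nM plus b-H3(5-23)K14Ac 50 nM, PBS pH 7.4/0.01% Tween-20, 30 min RT; compound added (max 110 uM), 30 min RT; streptavidin donor/Ni-chelate acceptor beads 10 ug/mL final, 20 min dark; AlphaScreen read.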
G9a block – qHTS Assay for Inhibitors of Histone Lysine Methyltransferase G9a; Histone-lysine N-methyltransferase EHMT2 (Homo sapiens), Q96KQ7; Potency, µM (doses to about 102 µM), for the others: top-dose activity, negative = inhibition, usual class: inhibitors; actives 8.8% (n = 350,000); G9a H3K9 monomethylation, AlphaScreen, 2 h; also: % is scaled to controls: 0 for no effect and ±100 for the full control effect; nearly all actives have a fitted effect of over 75% in size
Target sequence (Q96KQ7 913-1193 limits assumed): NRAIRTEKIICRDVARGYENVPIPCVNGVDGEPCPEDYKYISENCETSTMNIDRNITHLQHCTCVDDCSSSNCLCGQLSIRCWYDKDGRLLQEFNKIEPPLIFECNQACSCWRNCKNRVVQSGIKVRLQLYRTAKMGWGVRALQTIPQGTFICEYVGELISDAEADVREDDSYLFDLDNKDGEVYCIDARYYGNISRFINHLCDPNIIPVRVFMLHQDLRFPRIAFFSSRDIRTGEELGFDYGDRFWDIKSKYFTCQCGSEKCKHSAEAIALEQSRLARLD
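G9a (20 nM) was preincubated 15 min with compound, then reacted 2 h at room temperature with 500 nM biotin-H3K9 peptide and 20 µM SAM. Monomethyl-H3K9 detected by AlphaScreen using anti-H3K9me1 antibody.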
HP1b chromo inh – HTS for Inhibitors of HP1-beta Chromodomain Interactions with Methylated Histone Tails | Potency, µM (top dose mostly 114 µM), without a hit: at the highest dose activity change, negative = inhibition, most hits filed as inhibitors | actives 0.56% (n = 390,000) | AlphaScreen HP1-beta / biotin-H3K9me3 peptide binding | Chromobox protein homolog 1 (Homo sapiens), P83916; also: nearly all actives have a fitted effect of over 70% in size
Target sequence (P83916 whole entry, looked up): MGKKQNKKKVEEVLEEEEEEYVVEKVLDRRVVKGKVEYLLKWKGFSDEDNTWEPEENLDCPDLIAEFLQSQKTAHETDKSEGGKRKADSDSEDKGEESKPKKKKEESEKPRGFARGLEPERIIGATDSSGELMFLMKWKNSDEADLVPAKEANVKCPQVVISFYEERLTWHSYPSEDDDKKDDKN
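AlphaScreen: HP1-beta (50 nM) preformed 30 min with biotin-H3(1-18)K9me3 peptide (50 nM) in PBS pH 7.4, 0.01% Tween-20. Compound added for 30 min at RT, then streptavidin donor/nickel chelate acceptor beads (10 ug/mL) for 30 min.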
JMJD2A Tudor – qHTS Assay for Inhibitors of JMJD2A-Tudor Domain; AID 504339, 2011; actives 4.4% (n = 390,000); AlphaScreen JMJD2A-Tudor / H3K4me3 peptide binding; Potency, µM (series often up to 114 µM), for inactives: at the highest dose activity change, negative = inhibition, most hits filed as inhibitors; also: % is scaled to controls: 0 for no effect and ±100 for the full control effect; nearly all actives have a fitted effect of over 50% in size
ALOX12 inh – Primary qHTS assay for inhibitors of human arachidonate 12S-lipoxygenase (ALOX12): Round 2. Polyunsaturated fatty acid lipoxygenase ALOX12 (Homo sapiens), P18054. purified 12hLO, xylenol orange hydroperoxide absorbance. Potency, µM (series often up to 108 µM), without a hit: top-dose activity change, negative = inhibition, hits mostly inhibitors. actives 1.1% (n = 580,000). AID 1671190, 2021; also: % is scaled to controls: 0 for no effect and ±100 for the full control effect
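Hydroperoxide product was detected by ferrous iron/xylenol orange as the 573 to 405 nm absorbance ratio. Arachidonic acid at 40 uM (final) was turned over for 30 min at room temperature by 150 nM human 12hLO, pH 7.0 Hepes buffer, after 15 min compound preincubation.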
PLK1 PBD block – qHTS for Inhibitors of PLK1-PDB (polo-like kinase 1 - polo-box domain): Primary Screen; Serine/threonine-protein kinase PLK1 (Homo sapiens), P53350; Plk1 PBD binding of FITC phosphopeptide, fluorescence polarization; Potency, µM, for inactives: max response, negative = inhibition, usual class: inhibitors; actives 2.8% (n = 360,000); AID 720504, 2013; also: series mostly up to about 57 µM; % is scaled to controls: 0 for no effect and ±100 for the full control effect; nearly all actives have a fitted effect of over 65% in size
Starred values were filed as active, the others as inactive; ? = inconclusive; nt = no result shown; [ ] = another dose, or the depositor's remark. Calls follow the shape of the dose curve; as a rule, active = well fitted curve in the direction sought with a large enough effect; inconclusive = small, poorly fitted or top-dose-only effect, or another doubt; inactive = no such curve, though single readings can be large; an effect the other way counts as inactive or inconclusive. Potency is read from the fitted curve at half-maximal effect.

SMILES | BAZ2B inh | G9a block | HP1b chromo inh | JMJD2A Tudor | ALOX12 inh | PLK1 PBD block
O=C(CSc1n[nH]c(=O)[nH]c1=O)N/N=C/C=C/c1ccccc1 | -18% | 10% | 17%[57 µM] | -7% | 3% | -2%
Cc1cc(OCCCCCn2ccnc2)cc(C)c1Cl | ? | -43%[59 µM] | 4% | ? | ? | 5%
Cc1ccc(C(=O)NCc2nnc3c(-c4nc(C(C)C)no4)cccn23)cc1 | nt | nt | nt | nt | 59% | nt
CCN1CCN(C(c2cccs2)C(C)NC(=O)c2ccccc2)CC1 (configuration not stated) | 3% | -10%[59 µM] | 19% | -11% | 56% | -7%
Cc1c(N=c2scc(-c3ccccc3)n2C)c(=O)n(-c2ccccc2)n1C | ? | -8%[59 µM] | 4% | -19% | -22% | -1%
O=C(CN1CCc2ccccc2C1)Nc1ccc(F)cc1 | 2% | 20%[59 µM] | 33% | 6% | 11% | 4%
CCOC(=O)CN1NC2(CCCCC2)NC1=S | -6% | ? | -20% | 18µM* | ? | -11%
CC(=O)NCCCC(=O)NNC1CC(=O)N(c2cccc(Cl)c2)C1=O (configuration not stated) | -5% | 5.6µM* | -24% | -16% | 0% | -26%
CC(C)Oc1ccc(S(=O)(=O)N2CCOCC2)cc1NC(=O)CCCSc1ccccc1 | -3% | -24% | 23% | -10% | -21% | -7%
CCN(CC)CCn1c(-c2ccccc2)csc1=Nc1ccccc1 | 50µM* | 2.2µM* | ? | 18µM* | ? | nt
O=C(O)c1ccc2c(c1)N(Cc1ccccc1)C(=O)c1ccccc1S2=O (configuration not stated) | 11% | 4%[59 µM] | 24% | ? | -16% | 27µM*
Cc1ccc(-c2cc3c(n2-c2ccc(C)cc2)CC(C)(C)CC3=O)cc1 | -14% | -41%[59 µM] | 14% | ? | -12% | nt
Cc1ccncc1C(=O)N1CCC2(CC1)CC(CO)N(C(=O)c1ccccc1)C2 (configuration not stated) | nt | nt | nt | nt | 6% | nt
Cn1ccc2c(-c3ccc(CO)cc3)cc3c(c21)C1CCC3C1 (configuration not stated) | nt | nt | nt | nt | ? | 0%
Cc1ccc(-c2noc(C3CCCN(S(=O)(=O)c4ccc5ccccc5c4)C3)n2)o1 (configuration not stated) | -10% | 35µM* | -1% | -28% | ? | -11%
CCC(=O)NC(=S)Nc1ccc(N2CCOCC2)cc1 | ? | -44% | 28% | -6% | 0% | -1%
c1ccc(-c2sc3ccccc3c2-c2ccc(OCCN3CCCC3)cc2)cc1 | nt | nt | -15% | 50µM* | -1% | -3%
O=C(NCCCN1CCN(c2ccccc2)CC1)c1sc2ncccc2c1-n1cccc1 | ? | -30%[59 µM] | -16%[57 µM] | ? | -21% | nt
c1cc2c(cc1CNc1ccc(N3CCOCC3)cc1)OCO2 | nt | nt | ? | 50µM* | ? | nt
CN1C(=O)CC(=O)N(C)c2cc(S(=O)(=O)N(C)Cc3ccccc3)ccc21 | -5% | ? | ? | -28% | ? | 7.5µM*
O=C(CC(=O)NC1CCCCC1)N/N=C/c1ccccc1[N+](=O)[O-] | 4% | 45µM* | 21% | 2% | -18% | -1%
COc1ccc(CCNC(=O)CS(=O)(=O)c2cn(CC(=O)N(C(C)C)C(C)C)c3ccccc23)cc1OC | -1% | 17% | 25% | -1% | ? | -2%
COc1ccc(C(O)C(CN2CCOCC2)c2ccccc2)cc1 (configuration not stated) | -31% | -51% | 18% | -25% | -15% | -1%
CCOc1cc(-c2nnc(SCC(=O)Nc3ccc(F)c(F)c3)nc2-c2ccc(OC)c(OCC)c2)ccc1OC | ? | 13µM* | 23% | -16% | ? | nt
O=C(COC(=O)c1ccc(Br)o1)Nc1ncc([N+](=O)[O-])s1 | ? | 3.2µM* | -20% | ? | 13% | 11µM*
SMILES | BAZ2B inh | G9a block | HP1b chromo inh | JMJD2A Tudor | ALOX12 inh | PLK1 PBD block
CCCC(=O)Nc1ccc(N2CCCCC2)cc1 | -12% | ? | -5% | -8%[11.4 µM] | 5% | ?
CCOC(=O)C1CCCN(CC(=O)c2ccc(F)cc2)C1 (configuration not stated) | 20µM* | ? | ? | 3.5µM* | ? | -4%
O=C(CCCSc1nccc(C(F)(F)F)n1)c1ccc(F)cc1 | nt | nt | nt | nt | -26% | nt
O=C(NCc1n[nH]c(=S)n1-c1ccc(Cl)c(Cl)c1)c1ccc(S(=O)(=O)N2CCCCC2)cc1 | -27% | 8.9µM* | 14% | -29% | ? | -11%
CSc1ccccc1NC(=O)CN1CCCCC1C (configuration not stated) | -1% | 3% | 18% | -15%[11.4 µM] | -7% | 21µM*
Cc1cc(C)cc(OC(C)C(=O)Nc2c(C(=O)c3ccccc3)oc3ccccc23)c1 (configuration not stated) | 6% | 44%[59 µM] | 86% | 42% | -2% | nt
CCCN(CCC)S(=O)(=O)c1cc(Br)cc2c1N(C(=O)CC)CC2 | 13% | 50µM* | 60% | 12%[57.1 µM] | 0% | -13%
Cc1cc(C)c(NC(=O)COc2nc3ccccc3nc2C)c(C)c1 | -4% | 13%[59 µM] | 27% | -2% | -10% | 3%
COc1cccc(CN2CC(C(=O)NCCOc3cccnc3)CCC2=O)c1 (configuration not stated) | -4% | 17% | 29% | -32% | -6% | 17µM*
Nc1ccc(N2CCCCC2)c(S(=O)(=O)Nc2ccccc2Cl)c1 | ? | 14µM* | ? | ? | ? | 27µM*
COc1ccc(/C=C/C(=O)Oc2ccc3oc4ccccc4c3c2)cc1OC | nt | nt | nt | nt | 4% | nt
O=C(CNc1ccc(Br)cc1)c1ccccc1 | 7% | ? | 22% | -10% | -1% | -3%
CCC(C)C1C(C#N)=C(N)Oc2n[nH]c(C)c21 (configuration not stated) | -2% | -7%[59 µM] | 47% | -15% | 12% | 2%
